MITF inhib: blocks MITF activity; TRPM1 promoter luciferase, luminescence, 24 h; inhibition, % (no concentration beside the values); 37,000 compounds, 0.28% hits; AID 2240; in the data active = inhibition above about 85%; inconclusive = no clear call, values can overlap the other calls; inactive = below about 68%;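 note: human melanocyte line stably carrying TRPM1 promoter luciferase reporter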
Hedgehog inh: Sonic Hedgehog pathway inhibition | Shh-LIGHT2 Gli-luciferase reporter, 30 h | inhibition, % (no concentration beside the values) | AID 2313 | 22,000 compounds, 2.1% hits;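 active = mean inhibition across valid replicates above about 65%, limit read from the data; inconclusive = mean under the limit, yet half or more replicates past it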;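 note: pathway switched on by Shh-conditioned medium diluted 1 in 25 in low serum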
NOMO-1 viab: STK33 inhibitor candidate reducing NOMO-1 cell viability; NOMO-1 AML viability, CellTiter-Glo luminescence, 72 h; inhibition, % (no concentration beside the values); 37,000 compounds, 7.5% hits; in the data active = inhibition above about 80%; inconclusive = no clear call, values can overlap the other calls
PD-1 reverse act: activators reversing PD-1 mediated T-cell inhibition; primary human CD4 T cells, PD-L1 beads, CellTiter-Glo 96 h; activation, % (concentration not given with the values); 29,000 tested, under 10 active; call rule not given here
Large screens that a line does not name were inactive; ! = a repeat was not active. A selection: hits, their analogues and other compounds. The true share with any hit is near 7.9%.

Cc1cc(C)c2oc(-c3cccc(NC(=O)COc4ccc(Cl)cc4)c3C)nc2c1	none (no result: Hedgehog inh)
COc1ccc(N(C(=O)c2ccccc2)S(=O)(=O)c2cccc([N+](=O)[O-])c2)cc1	none (no result: Hedgehog inh)
COC(=O)c1ccccc1NC(=O)NCc1ccc(C(=O)O)cc1	none (no result: Hedgehog inh, PD-1 reverse act)
CCCc1cc(=O)[nH]c(SCC(=O)Nc2cccc(F)c2)n1	none (no result: Hedgehog inh)
O=C1/C(=C\c2c[nH]c3ccccc23)C(c2ccccc2)Oc2ccccc21 (stereo unspecified)	NOMO-1 viab 121 (no result: Hedgehog inh)
COc1ccc(NC(=O)c2cc(-c3ccccn3)nc3c(C)cc(C)cc23)c([N+](=O)[O-])c1	MITF inhib 86.8 (no result: Hedgehog inh, PD-1 reverse act)
COc1ccc(C(C)=O)cc1CSc1nnc(-c2cccc(Br)c2)n1-c1ccccc1	none (no result: Hedgehog inh, PD-1 reverse act)
COc1ccc(Oc2c(C(F)(F)F)oc3cc(OCC(=O)Nc4ccccc4F)ccc3c2=O)cc1	NOMO-1 viab 96 (no result: Hedgehog inh)
Cc1ccc2c(c1)-c1c(ssc1=S)C(C)(C)N2C(=O)C(C)C	none (no result: Hedgehog inh)
CSC1=N/C(=C\c2ccc(Cl)cc2)C(=O)N1CCc1c[nH]c2ccccc12	NOMO-1 viab 84.9
CN1CCN(CCCN2c3ccccc3Sc3ccc(C(F)(F)F)cc32)CC1	NOMO-1 viab 112! (no result: PD-1 reverse act)
C[C@@H]1CN([C@@H](C)CO)C(=O)Cc2cc(NC(=O)Nc3ccccc3)ccc2O[C@@H]1CN(C)S(=O)(=O)c1ccc(Cl)cc1	none
CS(=O)(=O)N(CC(=O)Nc1ccccc1Sc1ccccc1)c1ccc(Cl)c(Cl)c1	none (no result: Hedgehog inh)
CS(=O)(=O)N(CC(=O)Nc1ccc(Oc2ccccc2)cc1)c1cc(Cl)c(Cl)cc1Cl	NOMO-1 viab 118 (no result: Hedgehog inh)
COc1ccc(NC(=O)Nc2cccc3c2O[C@H](CN(C)Cc2ccc4c(c2)OCO4)[C@H](C)CN([C@H](C)CO)C3=O)cc1	none
C[C@H]1CN([C@@H](C)CO)C(=O)Cc2cc(NC(=O)Nc3ccc(C(F)(F)F)cc3)ccc2O[C@@H]1CN(C)C(=O)Nc1ccc(C(F)(F)F)cc1	none
COC(=O)c1c(-c2ccccc2)csc1NC(=O)c1cc(-c2cccnc2)nc2ccccc12	NOMO-1 viab 104 (no result: Hedgehog inh, PD-1 reverse act)
CN(CC(=O)Nc1ccccc1-c1ccccc1)S(=O)(=O)c1ccc(Br)cc1	none (no result: Hedgehog inh)
C[C@H](CO)N1C[C@H](C)[C@@H](CN(C)Cc2ccc(Oc3ccccc3)cc2)Oc2c(NC(=O)c3cnccn3)cccc2C1=O	NOMO-1 viab 106
COc1ccc(NC(=O)CN2CCN(S(=O)(=O)c3c(C)cc(C)cc3C)CC2)cc1	none (no result: Hedgehog inh)
Oc1ccc2c(c1O)OCC1c3cc4c(cc3OC21)OCO4 (stereo unspecified)	NOMO-1 viab 105
Cc1ccc(S(=O)(=O)N(C)C[C@@H]2Oc3c(NC(=O)NC4CCCCC4)cccc3C(=O)N([C@H](C)CO)C[C@@H]2C)cc1	Hedgehog inh 107, NOMO-1 viab 91
Cc1ccc(NC(=O)CSc2nc3sc(C)c(C)c3c(=O)n2-c2ccc(C)c(C)c2)cc1	none (no result: Hedgehog inh)
O=C(OC[C@]12O[C@H]1[C@@H](O)[C@@H]1C=CO[C@@H](O[C@@H]3O[C@H](CO)[C@@H](O)[C@H](O)[C@H]3O)[C@@H]12)c1ccccc1	none
C[C@@H]1CCCCO[C@@H](CN(C)Cc2ccccc2)[C@@H](C)CN([C@H](C)CO)C(=O)c2cc(NC(=O)Nc3ccc(C(F)(F)F)cc3)ccc2O1	NOMO-1 viab 114.9
COc1cc(OC)c2c(=O)c(O)c(-c3ccc(OC)c(OC)c3)oc2c1	NOMO-1 viab 102 (no result: PD-1 reverse act)
C[C@@H]1CCCCO[C@H](CN(C)Cc2ccc(C(=O)O)cc2)[C@@H](C)CN([C@H](C)CO)C(=O)c2cc(NC(=O)C3CCCCC3)ccc2O1	none
Cc1ccc(S(=O)(=O)c2nc(-c3ccccc3)oc2NCCN2CCOCC2)cc1	none (no result: Hedgehog inh, PD-1 reverse act)
C[C@H]1CN([C@@H](C)CO)C(=O)Cc2cc(N(C)C)ccc2O[C@@H]1CN(C)Cc1ccc(C(=O)Nc2ccccc2N)cc1	NOMO-1 viab 139.5 (no result: Hedgehog inh)
CC1(C)S[C@@H]2[C@H](NC(=O)[C@H](NC(=O)N3CCNC3=O)c3ccccc3)C(=O)N2[C@H]1C(=O)O	none (no result: PD-1 reverse act)
COc1ccc(-c2nnc(SCC(=O)Nc3cc(OC)ccc3OC)n2-c2ccccc2C)cc1	none (no result: Hedgehog inh)
Cc1c(C)c(C)c(CSC2CC(=O)N(c3ccccc3)C2=O)c(C)c1C (stereo unspecified)	none
COC(=O)c1c2ccccc2c(C)c2ccccc12	NOMO-1 viab inconclusive
C[C@H](CO)N1C[C@H](C)[C@H](CN(C)S(=O)(=O)c2ccc(F)cc2)Oc2c(NC(=O)CCCCCC(=O)Nc3ccccc3N)cccc2C1=O	NOMO-1 viab 95 (no result: Hedgehog inh)
C[C@H](CO)N1C[C@H](C)[C@H](CN(C)Cc2ccc(C(=O)Nc3ccccc3N)cc2)Oc2ccc(NC(=O)Cn3cnnn3)cc2CC1=O	NOMO-1 viab 97 (no result: Hedgehog inh)
CCC(=O)N(Cc1cc2ccccc2[nH]c1=O)c1cccc(C)c1	none (no result: Hedgehog inh)
C[C@H]1CN([C@@H](C)CO)C(=O)c2cccc(NS(=O)(=O)c3ccc(Cl)cc3)c2O[C@H]1CN(C)Cc1ccc(-c2ccccc2)cc1	NOMO-1 viab 83.7
Cc1[nH]c2ccccc2c1C(c1ccccc1)N1CCN(C)CC1 (stereo unspecified)	Hedgehog inh inconclusive, NOMO-1 viab 117
N#CC1=C(N)Nc2c(c(=O)oc3ccccc23)C1c1ccc(Br)cc1 (stereo unspecified)	Hedgehog inh 72
C[C@H](CO)N1C[C@H](C)[C@@H](CN(C)Cc2ccccc2)Oc2c(NC(=O)c3ccc(-c4nccs4)cc3)cccc2C1=O	NOMO-1 viab 97
C[C@H]1CN([C@@H](C)CO)C(=O)Cc2cc(NC(=O)CCC(F)(F)F)ccc2O[C@H]1CN(C)Cc1ccc(C(=O)Nc2ccccc2N)cc1	NOMO-1 viab 139 (no result: Hedgehog inh)
C[C@H]1CN([C@@H](C)CO)C(=O)c2cccc(NC(=O)Nc3cccc4ccccc34)c2O[C@H]1CN(C)Cc1ccc(C(=O)Nc2ccccc2N)cc1	NOMO-1 viab 128 (no result: Hedgehog inh)
O=C(CN1C(=O)/C(=C\c2ccc(F)cc2)N=C1c1ccccc1)c1ccco1	none
O=C(Cn1ccc([N+](=O)[O-])n1)Nc1cc(F)ccc1F	none (no result: Hedgehog inh)
CN1CCN(C(c2ccccc2)c2ccccc2)CC1	none
Cc1noc(C)c1S(=O)(=O)Nc1ccc2c(c1)C(=O)N([C@H](C)CO)C[C@H](C)[C@@H](CN(C)Cc1ccc(C(=O)Nc3ccccc3N)cc1)OCCCC[C@@H](C)O2	NOMO-1 viab 127 (no result: Hedgehog inh)
C[C@H](CO)N1C[C@H](C)[C@H](CN(C)Cc2ccc(Oc3ccccc3)cc2)Oc2c(NC(=O)Nc3ccc(C(F)(F)F)cc3)cccc2C1=O	NOMO-1 viab 117
COc1ccc(NC(=O)Nc2cccc3c2O[C@@H](CN(C)S(=O)(=O)c2ccc(Cl)cc2)[C@@H](C)CN([C@@H](C)CO)C3=O)cc1	Hedgehog inh 101 (no result: PD-1 reverse act)
C/C1=C/CC(=O)[C@@H](C)C[C@H]2OC(=O)C(CO)=C2CC1	none
C[C@@H]1CN([C@@H](C)CO)C(=O)Cc2cc(NC(=O)Nc3ccc(C(F)(F)F)cc3)ccc2O[C@@H]1CN(C)Cc1ccc(C(=O)Nc2ccccc2N)cc1	NOMO-1 viab 127 (no result: Hedgehog inh)
COC(=O)c1ccc(Cl)c(NC(=O)CSc2nc(-c3ccccc3)cc(C(F)(F)F)n2)c1	NOMO-1 viab 113 (no result: Hedgehog inh)
COC(=O)c1ccc(C)c(NC(=O)CN(c2cc(Cl)c(Cl)cc2Cl)S(C)(=O)=O)c1	NOMO-1 viab 96.1 (no result: Hedgehog inh, PD-1 reverse act)
